Data as given in PubChem BioAssay AID2685 (National Center for Advancing Translational Sciences (NCATS), 2010).
Values joined by “and” are separate entries in the source; they are usually repeats but may differ in a detail not shown here. Equal entries are not always repeated. The campaign covered roughly 320,000 compounds. About 2,100 (0.66%) were called active. Not shown: some 53% with an inconclusive outcome. Calls follow the shape of the dose curve; as a rule, active = well fitted inhibition curve with a large enough effect in the signal ratio, with a control signal flat (not every such curve was filed as active); inconclusive = small, poorly fitted or top-dose-only effect, or effect the other way, or a change in a side signal; inactive = flat fitted curve, though single readings scatter; the % refers to the signal ratio. The sample as a whole holds a higher share of actives than the screen did.

Assay: qHTS Assay for Lipid Storage Modulators in Drosophila S3 Cells;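 as to cell number change: cells counted by Cell Tracker Red CMTPX staining in the red channel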; as to lipid storage change, negative = inhibition: % is scaled to controls: 0 for no effect and ±100 for the full control effect
Settings: BODIPY lipid droplet fluorescence, 18-24 h, cells fed with added oleic acid; cell number change: measured here: cell count max response; series mostly up to 46.1 µM; lipid storage change, negative = inhibition: at the top concentration
Description: NIH Molecular Libraries Probe Production Centers Network [MLPCN] NIH Chemical Genomics Center [NCGC] MLPCN Grant: 1 R03 MH085686-01 Assay Submitter (PI): Beller, Mathias; Max-Planck-Institut fur Biophysikalische Chemie NCGC Assay Overview: Storing lipids as a reservoir for energy or the anabolism of elementary metabolites is a common feature of probably all cells and is conserved from bacteria to humans. The universal cellular lipid storage organelle is the so-called lipid storage droplet (LD). Although ubiquitous, LDs share a simple structure composed of a hydrophobic core that harbors the storage lipids, which is shielded by a droplet-specific phospholipid monolayer to which proteins are attached. The current model of LD biogenesis involves an incorporation of the lipid core into the membrane leaflets of the endoplasmic reticulum (ER) followed by a subsequent budding-like maturation of a LD, which ultimately pinches off. Once released, LD volume can increase by localized lipogenesis or fusion of existing droplet. Storage lipids are re-mobilized enzymatically by lipase activity. Lipase regulation in the adipocyte is heavily studied and involves multiple components including catecholamine signaling, the LD-associated proteins Perilipin and comparative gene identification (CGI-58) and at least two lipases named hormone sensitive lipase (HSL) and adipocyte triglyceride lipase (ATGL). LD regulation outside of the adipocyte is poorly understood and only few components are known. However, there is an urgent need to learn more about ectopic fat depots as mislocalized storage of lipids, for example in the liver or muscle, is an eminent health problem associated with insulin resistance or the metabolic syndrome. We developed a laser-scanning cytometer assay to enable 1,536-well screening and combined the results of the small molecules screen with an RNAi database based on lipid storage.
Triacsin C (Sigma-Aldrich T-4540), an inhibitor of long-chain fatty acyl CoA synthetase that blocks synthesis of triglycerides, was used as a positive control for lipid under-storage. A total of 23 nL of compound solution of different concentrations were transferred to the assay plates using a Kalypsys pin tool equipped with a 1,536-pin array containing 10-nL slotted pins (FP1S10, 0.457-mm diameter, 50.8 mm long; V&P Scientific). One microliter of oleic acid (400 uM) was added, and the plate was lidded with stainless steel rubber gasket lined lids containing pinholes. […] Fluorescence was detected by excitation of the fluorophores with a 488-nm laser on an Acumen Explorer (TTP Lab Tech). The total intensity in channel 2 (500-530 nm) reflected lipid droplet accumulation. Cells were detected using channel 3 (575-640 nm) with 5-um width and 100-um depth filters. The ratio of the number of objects in PMT channel 2 over the number of objects in PMT channel 3 was also calculated. Percent activity was computed relative to an internal control (100% inhibited lipid droplet deposition due to the presence of 20 uM Triacsin C), which was added to 32 wells/plate.
Potency is read from the fitted curve at half-maximal effect.

Q: With `COc1cnc(-c2ccccc2)nc1Sc1ccccc1` as the molecule, how does the “outcome” value read?
A: Its value is “inactive”.

Q: And the cell number change?
A: The cell number change was 14.5%.

Q: Which results are given for `Cc1ccc(C(=O)N2CCC(Cc3ccccc3)CC2)cc1[N+](=O)[O-]`?
A: lipid storage change, negative = inhibition: 14.3% (inactive); cell number change: 4.11%

Q: What does the source list for `CCCN(CC1CC1)C(=O)COC(=O)c1[nH]c(C)c(C(=O)OCC)c1C`?
A: outcome: inactive; cell number change: -17.3%

Q: For `CN(CC(=O)Nc1cccc(F)c1)C(=O)c1cc(-c2ccccc2)nc2ccccc12`, which lipid storage change, negative = inhibition is on record?
A: The lipid storage change, negative = inhibition was 3.36% [at 0.0737 µM] (inactive).

Q: Which “lipid storage change, negative = inhibition” value does the source give for `COc1ccc(CCc2cc(OC)cc(=O)o2)cc1` here?
A: The value was 16.7% (inactive).

Q: What about the cell number change of the same molecule?
A: Its cell number change is -1.16%.

Q: Which “lipid storage change, negative = inhibition” value does the source give for `COc1ccc(NC(=O)CN(C)C(=O)c2ccc(COc3ccccc3)cc2)cc1` here?
A: Its value is 16.5% (inactive).

Q: And the cell number change?
A: The cell number change was -6.23%.

Q: Which results are given for `COCCCNC(=O)c1ccccc1-c1cc(C)no1`?
A: lipid storage change, negative = inhibition: 14.1% (inactive); cell number change: -2.62%

Q: What does the source list for `Cc1cc(C(=O)CN2C(=O)C(=O)N(C3CCCC3)C2=O)c(C)n1CCc1ccc(F)cc1`?
A: Potency: 20.6 µM (active); cell number change: -15.3%

Q: For `Cc1[nH]n(-c2ccccc2)c(=O)c1N=O`, which “lipid storage change, negative = inhibition” value is on record?
A: The value was -14.1% (inactive).

Q: And the cell number change?
A: Its cell number change is -9.61%.

Q: Which results are given for `CCc1c(C)nc(N)n2c(SCC(=O)Nc3ccccc3OC)nnc12`?
A: lipid storage change, negative = inhibition: 18.2% (inactive); cell number change: 6.92%

Q: For `CCCS(=O)(=O)c1nc(S(=O)(=O)c2ccc(C)cc2)c(N2CCC(C)CC2)s1`, which “lipid storage change, negative = inhibition” value is on record?
A: Its value is -12.9% (inactive).

Q: With `Cc1c(OC(C)C(=O)NCc2ccncc2)ccc2c3c(c(=O)oc12)CCC3` (stereo not drawn) as the molecule, how does the “outcome” value read?
A: The value was “inactive”.

Q: And the cell number change?
A: The cell number change was -1.18%.

Q: What does the source list for `CC(=O)Nc1ccc(NC(=O)CSc2nnc(C3CC3)n2C)cc1`?
A: lipid storage change, negative = inhibition: -0.569% (inactive); cell number change: -6.84%

Q: With `CC(=O)NC(c1cccs1)c1cc(F)c2cccnc2c1O` (stereo not drawn) as the molecule, how does the Potency read?
A: The Potency was 8.4% and -17.4%.

Q: For `CCCN1CCc2c(sc(NC(=S)NC(=O)c3ccccc3)c2C#N)C1`, which “lipid storage change, negative = inhibition” value is on record?
A: The value was -2.06% (inactive).

Q: What about the cell number change of the same molecule?
A: Its cell number change is 3.88%.

Q: Which “lipid storage change, negative = inhibition” value does the source give for `O=C(NCCN1CCOCC1)c1cc2c(=O)n3ccccc3nc2n1Cc1ccccc1` here?
A: The value was 21.5% (inactive).

Q: What about the cell number change of the same molecule?
A: Its cell number change is 13.8%.

Q: What does the source list for `Cc1ccc(-c2ccc(/C=N/n3cnnc3)o2)cc1`?
A: lipid storage change, negative = inhibition: 5.91% (inactive); cell number change: 8.97%

Q: Which Potency does the source give for `Cc1ccc(CS(=O)Cc2ccc(C(=O)N3CCN(c4ccccn4)CC3)o2)cc1` (stereo not drawn) here?
A: The Potency was 7.31 µM (active).

Q: What does the source list for `Cc1ccc(S(=O)(=O)N2CCC(=O)N(CCOCc3ccccc3C)CC2)cc1`?
A: outcome: inactive; cell number change: -1.04%

Q: For `O=C(C(c1ccccc1)c1ccccc1)N1CC[C@@]2(O)CCCC[C@H]2C1`, which “lipid storage change, negative = inhibition” value is on record?
A: The value was -7.45% (inactive).

Q: What about the cell number change of the same molecule?
A: The cell number change was -2.81%.

Q: For `Cc1cc(NC(=O)Cn2nc3c(cc2=O)CCCC3)ccc1Br`, which “lipid storage change, negative = inhibition” value is on record?
A: Its value is 24.1% (inactive).

Q: And the cell number change?
A: The cell number change was 19.1%.

Q: Which results are given for `CCn1cc(CNC(=O)/C=C/c2ccc([N+](=O)[O-])cc2)cn1`?
A: lipid storage change, negative = inhibition: -8.69% (inactive); cell number change: -8.84%

Q: With `Clc1ccc(C2=CSC3=Nc4cccc5cccc(c45)N23)cc1` as the molecule, how does the Potency read?
A: Its Potency is 0.13 µM (active).

Q: What about the cell number change of the same molecule?
A: Its cell number change is -10.2%.

Q: With `CN(C)CC(C)(C)CNS(=O)(=O)c1ccc(Cl)cc1` as the molecule, how does the “lipid storage change, negative = inhibition” value read?
A: Its value is 1.02% (inactive).

Q: And the cell number change?
A: Its cell number change is 27.8%.

Q: Which results are given for `C/C(=N\NC(=O)NC1CCCCC1)c1ccc(Cl)s1`?
A: lipid storage change, negative = inhibition: 8.08% (inactive); cell number change: -11.8%

Q: For `COc1cccc(CNC(=O)COC(=O)c2nc(Cl)c(Cl)c(Cl)c2Cl)c1`, which Potency is on record?
A: Its Potency is 14.6 µM (active).

Q: What about the cell number change of the same molecule?
A: The cell number change was -29.4%.

Q: Which Potency does the source give for `O=C(COC(=O)c1ccccc1O)Nc1cccc(S(=O)(=O)N2CCCC2)c1` here?
A: Its Potency is 2.91 µM (active).

Q: What about the cell number change of the same molecule?
A: Its cell number change is -0.622%.

Q: Which results are given for `C=CCNc1nc2c(c(=O)[nH]c(=O)n2C)n1CC(O)COc1ccc2ccccc2c1` (stereo not drawn)?
A: lipid storage change, negative = inhibition: 9.91% (inactive); cell number change: -2.59%

Q: For `CCCNC(=O)Nc1cccc(NC(C)=O)c1`, which “lipid storage change, negative = inhibition” value is on record?
A: The value was -8.89% (inactive).

Q: And the cell number change?
A: The cell number change was -9.94%.

Q: With `CCN1CCN(c2ccc(S(=O)(=O)N3CCCCC3)cc2NC(=O)c2ccc(F)cc2)CC1` as the molecule, how does the “lipid storage change, negative = inhibition” value read?
A: Its value is 16% (inactive).

Q: Which “outcome” value does the source give for `CC1(C)CC(=O)C=C(Nc2ccc(F)cc2)C1` here?
A: Its value is “inactive”.

Q: What does the source list for `COc1ccc2c(c1)c(CC(=O)OC(C)C(=O)N(C)C)c(C)n2C(=O)c1ccc(Cl)cc1` (stereo not drawn)?
A: Potency: 1.46 µM (active); cell number change: -15.8%

Q: Which results are given for `CCOC(=O)c1cc(C)nc(Sc2ccc(C)cc2)c1C#N`?
A: lipid storage change, negative = inhibition: 6.61% (inactive); cell number change: 3.68%

Q: Which Potency does the source give for `CCN(C(=O)c1ccccc1Cl)c1ccccc1` here?
A: The Potency was 23.1 µM (active).

Q: What does the source list for `CCN(C(=O)CCNC(=O)Cn1cnc2ccccc2c1=O)c1ccccc1F`?
A: outcome: inactive; cell number change: -0.794%

Q: Which “lipid storage change, negative = inhibition” value does the source give for `COc1ccc(-n2c(-c3cccc(C)c3[N+](=O)[O-])n[nH]c2=S)cc1` here?
A: The value was -20.3% (inactive).

Q: And the cell number change?
A: Its cell number change is 2.37%.

Q: Which “outcome” value does the source give for `O=C1C2C3C=CC(C3)C2C(=O)N1c1cccc2ccccc12` (stereo not drawn) here?
A: The value was “inactive”.

Q: For `Cc1cc(C)c2c(N)c(C(=O)c3ccc(Br)cc3)oc2n1`, which “lipid storage change, negative = inhibition” value is on record?
A: Its value is -2.5% (inactive).

Q: And the cell number change?
A: The cell number change was -13.1%.

Q: For `COCCSc1nnc(NC(=O)C(C)(C)C)s1`, which “lipid storage change, negative = inhibition” value is on record?
A: Its value is 13.4% (inactive).

Q: And the cell number change?
A: Its cell number change is -0.0656%.

Q: Which “lipid storage change, negative = inhibition” value does the source give for `O=c1oc(-c2cccs2)nc2sc3c(c12)CCCCC3` here?
A: The value was -9.97% (inactive).

Q: What about the cell number change of the same molecule?
A: Its cell number change is 7.26%.

Q: With `CC1NC(=O)c2ccccc2-n2c1nc1cc(F)ccc1c2=O` (stereo not drawn) as the molecule, how does the “lipid storage change, negative = inhibition” value read?
A: The value was -24.4% (inactive).

Q: What about the cell number change of the same molecule?
A: The cell number change was 0.361%.

Q: Which “lipid storage change, negative = inhibition” value does the source give for `COc1ccc(S(=O)(=O)N2CCCC2C(=O)Nc2ccc(C(C)=O)cc2)cc1` (stereo not drawn) here?
A: Its value is 10.3% (inactive).

Q: And the cell number change?
A: The cell number change was -11.3%.

Q: For `Cc1ccc2c(c1)[C@@H]1CN(C)CC[C@@H]1N2S(=O)(=O)c1ccc([N+](=O)[O-])cc1`, which “lipid storage change, negative = inhibition” value is on record?
A: Its value is 3.92% (inactive).

Q: And the cell number change?
A: The cell number change was -4.89%.

Q: With `O=C(O)c1ccc(-c2nc(-c3ccc(Cl)c(Cl)c3)cs2)cc1` as the molecule, how does the “lipid storage change, negative = inhibition” value read?
A: The value was 8.4% (inactive).

Q: And the cell number change?
A: The cell number change was 6.89%.

Q: For `COC(=O)c1cc(NS(=O)(=O)c2ccc(N3CCCCC3)c([N+](=O)[O-])c2)cc(C(=O)OC)c1`, which “lipid storage change, negative = inhibition” value is on record?
A: The value was -9.87% (inactive).

Q: What about the cell number change of the same molecule?
A: The cell number change was -2.76%.

Q: With `COc1ccc(/C=N/OCC(=O)N2CC3(C)CC2CC(C)(C)C3)cc1` (stereo not drawn) as the molecule, how does the “lipid storage change, negative = inhibition” value read?
A: Its value is 0.198% (inactive).

Q: What about the cell number change of the same molecule?
A: The cell number change was 10.1%.

Q: Which “outcome” value does the source give for `O=C(/C=C/c1ccc(F)cc1)NCc1cccs1` here?
A: Its value is “inactive”.

Q: And the cell number change?
A: Its cell number change is 12.4%.

Q: With `CCNc1nc(NCC)n2c(SCC(=O)Nc3ccccc3)nnc2n1` as the molecule, how does the “lipid storage change, negative = inhibition” value read?
A: The value was -3.31% (inactive).

Q: What about the cell number change of the same molecule?
A: Its cell number change is 9.23%.
